We go through 15 compounds from PubChem BioAssay (NCI).

Compounds without any hit were thinned out: in the full panel of roughly 83,000, 20% have a hit.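 Single-dose data. Exposure time 48 hours. Values below 10 considered active.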 The source made the active and inactive calls.

The experiment concerns HL-60(TB) leukemia. Kind of experiment: NCI-60 one-dose screen, 48 h (100 = growth as untreated, 0 = no growth, -100 = all killed). To be noted: 10 µM unless noted.
As for `CCOc1ccc(Br)cc1/C=N\N=C\c1cc(Br)ccc1OCC`, the growth is 73.2% (inactive).
The same measure for `Cc1cc2nc3c4cccc(O)c4n(CCN(C)C)c3nc2cc1C`: 29.2% (inactive); for `Cn1c(=O)c2[nH]c(CC(=O)O)nc2n(C)c1=O`: 110% (inactive); for `COc1cccc(CNC(=O)c2cccc(C3CC(=O)c4c(cc(OC)c(OC)c4OC)O3)c2)c1` (stereo not given): 43.9% (inactive).
Take `O=C(Nc1ccc(F)cc1)Nc1ccc(NC(=O)c2cc(Cl)nc3ccccc23)cc1`: the growth is 63.9% (inactive).
The same measure for `CN1C(=O)C(=Cc2cn(Cc3ccccc3)c3ccc(Br)cc23)C(=O)N(C)C1=O`: 73.3% (inactive).
Regarding `CCCCN(CCCC)CC(O)c1ccc(OCc2ccccc2)c2ccccc12` (stereo not given), the growth is -23.6% (active).
As for `O=C(NNC(=O)c1ccc(NC(=O)c2ccccn2)cc1)Nc1ccc2ccccc2c1`, the growth was 105% (inactive).
The same measure for `Cc1cc(Cl)ccc1OC(C)C(=O)Nc1nnc(C2CC2)s1` (stereo not given): 108% (inactive); for `O=C(Nc1ccc(Oc2ccc(F)cc2)c(Cl)c1)c1cccnc1`: 83.2% (inactive); for `Cc1ccc(Cn2c(-c3cccs3)nc3ccccc32)cc1`: 122% (inactive).
As for `COC(=O)c1c2c(c(C)[n+]([O-])c1C)C(=O)C=C(NCc1ccc(F)c(F)c1)C2=O`, the growth was -24% (active).
Take `O=C(/C=C/c1ccc(Cl)cc1)c1ccc(-n2cc(CN3CCN(c4cc5c(cc4F)c(=O)c(C(=O)O)cn5C4CC4)CC3)nn2)cc1`: the growth is 99% (inactive).
Regarding `O=C(NC1CCCCC1)C(c1cccs1)N(CCc1ccccc1)C(=O)c1ccco1` (stereo not given), the growth was 100% (inactive).
Consider `Cc1c(Cl)cccc1NC(=O)CCCl`, for which the growth was 73.6% (inactive).
